Publication PMC7862700, “An all-to-all approach to the identification of sequence-specific readers for epigenetic DNA modifications on cytosine”

How the values were obtained:
Test in all cases: DAPPL (digital affinity profiling via proximity ligation, sequencing); 10 mM Tris-HCl pH 7.5, 50 mM NaCl, 1 mM DTT, 4% glycerol, room temperature, 30 min; GST-TFs on glutathione beads, 16-mer random dsDNA library, 0.1% formaldehyde crosslink after washing; high values mean tight binding
Details in all cases: protein: recombinant; tags: N-terminal GST; dsDNA, one strand shown
ELK4 = biological target: T1, ELK4 (Homo sapiens, UniProt P28324-2 1-405)
T1 sequence: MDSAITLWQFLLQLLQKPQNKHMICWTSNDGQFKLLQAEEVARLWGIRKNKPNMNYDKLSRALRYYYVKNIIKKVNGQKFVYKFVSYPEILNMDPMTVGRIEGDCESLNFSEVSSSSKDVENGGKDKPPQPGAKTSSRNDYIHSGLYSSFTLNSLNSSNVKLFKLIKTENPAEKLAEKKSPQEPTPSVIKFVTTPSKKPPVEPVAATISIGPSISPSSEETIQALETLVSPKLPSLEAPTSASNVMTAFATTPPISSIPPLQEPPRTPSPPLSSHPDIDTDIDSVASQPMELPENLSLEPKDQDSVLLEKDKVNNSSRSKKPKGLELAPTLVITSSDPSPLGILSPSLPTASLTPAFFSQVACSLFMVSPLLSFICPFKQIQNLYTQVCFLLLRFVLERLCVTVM
Procedure, shortened: (§1)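 Pools were built from human transcription factors expressed in yeast as GST fusions, captured on glutathione beads and DNA-barcoded, along with a tag-only sample. Incubation with 200 nmole of a 16-mer random double-stranded DNA library lasted 30 min at room temperature in Tris/NaCl/DTT/glycerol buffer, and was followed by washing, 0.1% formaldehyde crosslinking, proximity ligation, PCR amplification and Illumina NextSeq500 sequencing. Binding signal is the quotient of each hexamer's read frequency for a factor and its frequency for the tag-only sample.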

ELF3 = biological target: T2, ELF3 (Homo sapiens, UniProt P78545 1-371)
T2 sequence: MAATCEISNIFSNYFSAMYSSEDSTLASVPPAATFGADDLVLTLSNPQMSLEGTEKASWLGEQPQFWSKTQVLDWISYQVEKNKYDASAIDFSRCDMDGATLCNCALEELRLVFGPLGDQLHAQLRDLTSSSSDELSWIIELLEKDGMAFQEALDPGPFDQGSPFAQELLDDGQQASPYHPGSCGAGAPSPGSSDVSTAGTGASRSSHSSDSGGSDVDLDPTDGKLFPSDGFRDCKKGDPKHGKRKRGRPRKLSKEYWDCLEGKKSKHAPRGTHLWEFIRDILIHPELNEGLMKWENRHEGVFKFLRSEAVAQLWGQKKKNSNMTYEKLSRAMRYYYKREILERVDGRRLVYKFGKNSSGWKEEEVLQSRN
Procedure, shortened: as §1

ETV1 = ETV1 (Homo sapiens, UniProt P50549 1-477)
Procedure, shortened: as §1

ERF = biological target: T3, ERF (Homo sapiens, UniProt P50548 1-548)
T3 sequence: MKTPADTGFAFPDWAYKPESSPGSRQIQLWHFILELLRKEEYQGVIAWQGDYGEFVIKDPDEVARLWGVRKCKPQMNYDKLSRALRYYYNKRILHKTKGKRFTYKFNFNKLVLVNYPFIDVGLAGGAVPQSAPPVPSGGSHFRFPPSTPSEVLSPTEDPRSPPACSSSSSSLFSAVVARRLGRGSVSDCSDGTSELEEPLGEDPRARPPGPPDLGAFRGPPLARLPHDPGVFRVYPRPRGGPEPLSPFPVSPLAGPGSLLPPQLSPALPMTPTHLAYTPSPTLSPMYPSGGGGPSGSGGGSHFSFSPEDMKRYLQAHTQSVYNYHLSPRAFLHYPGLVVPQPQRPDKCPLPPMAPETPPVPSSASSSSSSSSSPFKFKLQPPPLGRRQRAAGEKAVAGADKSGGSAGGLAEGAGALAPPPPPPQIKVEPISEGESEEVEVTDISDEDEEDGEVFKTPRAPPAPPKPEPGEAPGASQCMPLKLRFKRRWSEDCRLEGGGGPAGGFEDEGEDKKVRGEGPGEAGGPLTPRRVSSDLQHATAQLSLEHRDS
Procedure, shortened: as §1

ETV3L = biological target: T4, ETV3L (Homo sapiens, UniProt Q6ZN32 1-361)
T4 sequence: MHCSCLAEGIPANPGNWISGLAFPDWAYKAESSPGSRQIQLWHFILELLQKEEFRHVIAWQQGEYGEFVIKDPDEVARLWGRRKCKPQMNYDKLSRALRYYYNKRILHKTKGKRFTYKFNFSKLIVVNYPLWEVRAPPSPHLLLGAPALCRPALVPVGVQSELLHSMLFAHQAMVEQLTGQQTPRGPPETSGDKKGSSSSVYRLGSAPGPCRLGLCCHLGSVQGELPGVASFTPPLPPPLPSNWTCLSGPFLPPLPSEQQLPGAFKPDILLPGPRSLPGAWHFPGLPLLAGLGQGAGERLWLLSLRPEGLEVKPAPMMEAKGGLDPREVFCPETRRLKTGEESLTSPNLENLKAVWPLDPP
Procedure, shortened: as §1

ETS2 = biological target: T5, ETS2 (Homo sapiens, UniProt P15036 1-469)
T5 sequence: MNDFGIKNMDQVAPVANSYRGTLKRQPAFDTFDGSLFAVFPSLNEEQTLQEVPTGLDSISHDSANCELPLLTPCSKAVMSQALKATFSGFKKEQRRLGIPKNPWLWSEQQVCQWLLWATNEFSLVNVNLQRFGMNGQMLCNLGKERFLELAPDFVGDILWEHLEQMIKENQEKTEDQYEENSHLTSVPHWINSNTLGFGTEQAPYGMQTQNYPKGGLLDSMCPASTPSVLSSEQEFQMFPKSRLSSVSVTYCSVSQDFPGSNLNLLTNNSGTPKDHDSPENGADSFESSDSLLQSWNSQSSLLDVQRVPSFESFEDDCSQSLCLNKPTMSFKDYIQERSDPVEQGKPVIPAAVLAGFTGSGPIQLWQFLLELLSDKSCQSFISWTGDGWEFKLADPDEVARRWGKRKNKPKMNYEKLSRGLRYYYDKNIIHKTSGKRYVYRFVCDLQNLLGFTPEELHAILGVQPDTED
Procedure, shortened: as §1

SPDEF = biological target: T6, SPDEF (Homo sapiens, UniProt O95238 1-335)
T6 sequence: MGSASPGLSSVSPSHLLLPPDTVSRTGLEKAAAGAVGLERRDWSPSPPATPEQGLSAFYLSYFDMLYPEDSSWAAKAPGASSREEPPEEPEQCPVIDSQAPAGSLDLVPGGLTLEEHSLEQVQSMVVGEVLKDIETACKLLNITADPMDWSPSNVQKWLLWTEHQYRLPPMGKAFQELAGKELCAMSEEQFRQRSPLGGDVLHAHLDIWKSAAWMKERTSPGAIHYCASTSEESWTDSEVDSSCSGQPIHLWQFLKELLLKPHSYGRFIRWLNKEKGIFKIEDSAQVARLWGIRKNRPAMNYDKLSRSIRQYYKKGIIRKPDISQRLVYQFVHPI
Procedure, shortened: as §1

ETV7 = biological target: T7, ETV7 (Homo sapiens, UniProt Q9Y603 1-341)
T7 sequence: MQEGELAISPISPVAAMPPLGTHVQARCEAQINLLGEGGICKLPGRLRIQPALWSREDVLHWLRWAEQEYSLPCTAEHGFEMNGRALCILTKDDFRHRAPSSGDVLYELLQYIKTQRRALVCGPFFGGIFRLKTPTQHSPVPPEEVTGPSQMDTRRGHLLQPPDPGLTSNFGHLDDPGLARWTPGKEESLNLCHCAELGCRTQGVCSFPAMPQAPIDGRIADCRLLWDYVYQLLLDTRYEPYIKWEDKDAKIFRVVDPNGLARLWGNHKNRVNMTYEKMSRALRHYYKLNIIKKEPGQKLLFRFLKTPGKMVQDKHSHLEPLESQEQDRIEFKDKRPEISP
Procedure, shortened: as §1

ETV3 = biological target: T8, ETV3 (Homo sapiens, UniProt P41162-2 1-143)
T8 sequence: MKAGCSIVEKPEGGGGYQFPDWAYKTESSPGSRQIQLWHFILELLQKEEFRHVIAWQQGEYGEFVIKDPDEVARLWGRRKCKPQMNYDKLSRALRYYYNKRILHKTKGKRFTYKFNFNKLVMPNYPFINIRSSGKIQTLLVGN
Procedure, shortened: as §1

ETV6 = ETV6 (Homo sapiens, UniProt P41212 1-452)
Procedure, shortened: as §1

Chain of ETV1 (P50549 whole entry): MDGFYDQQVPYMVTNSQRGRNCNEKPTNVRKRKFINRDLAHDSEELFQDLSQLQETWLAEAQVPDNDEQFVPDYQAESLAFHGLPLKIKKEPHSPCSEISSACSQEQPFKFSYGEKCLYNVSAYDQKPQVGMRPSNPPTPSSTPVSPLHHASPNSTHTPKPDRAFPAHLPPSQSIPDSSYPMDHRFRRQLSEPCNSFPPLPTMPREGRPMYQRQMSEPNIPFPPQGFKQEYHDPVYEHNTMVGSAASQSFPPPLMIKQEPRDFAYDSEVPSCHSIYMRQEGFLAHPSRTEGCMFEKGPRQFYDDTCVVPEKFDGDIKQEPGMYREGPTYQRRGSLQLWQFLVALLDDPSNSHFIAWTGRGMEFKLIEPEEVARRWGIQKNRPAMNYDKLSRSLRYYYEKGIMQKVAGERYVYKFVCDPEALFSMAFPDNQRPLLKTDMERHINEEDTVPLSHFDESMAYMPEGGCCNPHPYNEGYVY
Chain of ETV6 (P41212 whole entry): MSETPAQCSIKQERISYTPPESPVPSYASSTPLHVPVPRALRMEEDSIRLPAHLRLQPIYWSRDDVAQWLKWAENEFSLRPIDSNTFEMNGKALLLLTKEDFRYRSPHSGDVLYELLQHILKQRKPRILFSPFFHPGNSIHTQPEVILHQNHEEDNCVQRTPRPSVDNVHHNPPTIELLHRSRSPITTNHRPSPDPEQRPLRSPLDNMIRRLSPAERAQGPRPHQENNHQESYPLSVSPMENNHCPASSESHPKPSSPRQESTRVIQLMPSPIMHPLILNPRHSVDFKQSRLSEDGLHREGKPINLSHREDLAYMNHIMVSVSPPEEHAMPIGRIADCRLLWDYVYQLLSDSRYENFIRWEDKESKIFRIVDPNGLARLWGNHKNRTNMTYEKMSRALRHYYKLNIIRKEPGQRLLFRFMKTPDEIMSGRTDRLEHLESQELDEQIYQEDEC

GGTAAA
binding signal (ELK4): 1.11 fold enrichment (6-mer frequency, TF over GST control)
binding signal (ELF3): 1.13 fold enrichment (6-mer frequency, TF over GST control)
binding signal (ETV1): 1.08 fold enrichment (6-mer frequency, TF over GST control)
binding signal (ERF): 1.01 fold enrichment (6-mer frequency, TF over GST control)
binding signal (ETV3L): 1 fold enrichment (6-mer frequency, TF over GST control)
binding signal (ETS2): 1.1 fold enrichment (6-mer frequency, TF over GST control)
binding signal (SPDEF): 1.02 fold enrichment (6-mer frequency, TF over GST control)
binding signal (ETV7): 1.12 fold enrichment (6-mer frequency, TF over GST control)
binding signal (ETV3): 1.06 fold enrichment (6-mer frequency, TF over GST control)
binding signal (ETV6): 1.07 fold enrichment (6-mer frequency, TF over GST control)
